# Measurements reported in PubChem BioAssay AID1159580 (chemical genetic matrix, 2015).
# Several values for one entry are separate records, joined by “and”; a condition that tells them apart may be missing. Equal values may be shown once. Screen size: about 5,500 compounds; about 2,000 (36%) were called active. Roughly 18% stayed inconclusive and do not appear here. Cut-off read from the data, not from the text of the source: active = normalized growth mostly below about 0.91 (no sharp cut-off); inconclusive = no clear call, values can overlap the other calls; inactive = mostly above about 0.92. The list shows a part of the results.
# Assay: chemical genetic growth profiling, strain panel (AID 1159580);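 note: tested at 20 µM; growth read once vehicle control cultures reached saturation at 30 °C; 1 = growth at the plate median or of vehicle wells; lower values mean less growth of the strain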
# Conditions: S. cerevisiae deletion strains, growth OD
smiles,measurement,setting,value
C1CCC(C(CC2CCCCN2)C2CCCCC2)CC1 (stereo not drawn),normalized growth,"locus YAL013W, strain DEP1, stronger effect = lower value",0.789 (active)
same,normalized growth,"locus YAL021C, strain ccr4, stronger effect = lower value",0.628 (active)
same,normalized growth,"locus YAL026C, strain drs2, stronger effect = lower value",0.0926 (active)
same,normalized growth,"locus YAL030W, strain snc1, stronger effect = lower value",0.986 (inactive)
same,normalized growth,"locus YBL061C, strain skt5, stronger effect = lower value",0.935 (inactive)
same,normalized growth,"locus YBR009C, strain hhf1, stronger effect = lower value",0.955 (inactive)
same,normalized growth,"locus YBR021W, strain FUR4, stronger effect = lower value",0.219 (active)
same,normalized growth,"locus YBR023C, strain chs3, stronger effect = lower value",0.884 (active)
same,normalized growth,"locus YBR171W, strain sec66, stronger effect = lower value",0.973 (inactive)
same,normalized growth,"locus YBR229C, strain ROT2, stronger effect = lower value",0.99 (inactive)
same,normalized growth,"locus YBR231C, strain swc5, stronger effect = lower value",0.554 (active)
same,normalized growth,"locus YBR279W, strain paf1, stronger effect = lower value",0.969 (inactive)
same,normalized growth,"locus YCL011C, strain gbp2, stronger effect = lower value",0.97 (inactive)
same,normalized growth,"locus YCL016C, strain dcc1, stronger effect = lower value",0.955 (inactive)
same,normalized growth,"locus YCL029C, strain bik1, stronger effect = lower value",0.873 (active)
same,normalized growth,"locus YCL061C, strain MRC1, stronger effect = lower value",0.992 (inactive)
same,normalized growth,"locus YCL069W, strain vba3, stronger effect = lower value",0.965 (inactive)
same,normalized growth,"locus YCR088W, strain abp1, stronger effect = lower value",0.96 (inactive)
same,normalized growth,"locus YDL005C, strain med2, stronger effect = lower value",0.983 (inactive)
same,normalized growth,"locus YDL035C, strain GPR1, stronger effect = lower value",0.493 (active)
same,normalized growth,"locus YDL040C, strain nat1, stronger effect = lower value",0.978 (inactive)
same,normalized growth,"locus YDL074C, strain BRE1, stronger effect = lower value",0.585 (active)
same,normalized growth,"locus YDL101C, strain DUN1, stronger effect = lower value",0.173 (active)
same,normalized growth,"locus YDL134C, strain PPH21, stronger effect = lower value",0.209 (active)
same,normalized growth,"locus YDL185W, strain tfp1, stronger effect = lower value",1.01 (inactive)
same,normalized growth,"locus YDL192W, strain arf1, stronger effect = lower value",0.0725 (active)
same,normalized growth,"locus YDR001C, strain nth1, stronger effect = lower value",0.967 (inactive)
same,normalized growth,"locus YDR069C, strain doa4, stronger effect = lower value",0.706 (active)
same,normalized growth,"locus YDR101C, strain arx1, stronger effect = lower value",0.911 (active)
same,normalized growth,"locus YDR137W, strain rgp1, stronger effect = lower value",1.32 [resistant] (active)
same,normalized growth,"locus YDR159W, strain sac3, stronger effect = lower value",0.965 (inactive)
same,normalized growth,"locus YDR162C, strain NBP2, stronger effect = lower value",0.0586 (active)
same,normalized growth,"locus YDR195W, strain ref2",1.13 (inactive)
same,normalized growth,"locus YDR297W, strain sur2, stronger effect = lower value",0.987 (inactive)
same,normalized growth,"locus YDR318W, strain mcm21, stronger effect = lower value",0.646 (active)
same,normalized growth,"locus YDR334W, strain swr1, stronger effect = lower value",0.972 (inactive)
same,normalized growth,"locus YDR335W, strain msn5, stronger effect = lower value",0.957 (inactive)
same,normalized growth,"locus YDR388W, stronger effect = lower value",0.125 (active)
same,normalized growth,"locus YDR392W, strain spt3, stronger effect = lower value",0.871 (inactive)
same,normalized growth,"locus YDR502C, strain sam2, stronger effect = lower value",0.594 (active)
same,normalized growth,"locus YEL003W, strain gim4, stronger effect = lower value",0.946 (inactive)
same,normalized growth,"locus YEL037C, strain rad23, stronger effect = lower value",0.974 (inactive)
same,normalized growth,"locus YEL061C, strain CIN8 (second series), stronger effect = lower value",0.973 (inactive)
same,normalized growth,"locus YEL061C, strain CIN8, stronger effect = lower value",0.658 (active)
same,normalized growth,"locus YER015W, strain faa2, stronger effect = lower value",0.979 (inactive)
same,normalized growth,"locus YER016W, strain bim1, stronger effect = lower value",0.972 (inactive)
same,normalized growth,"locus YER110C, stronger effect = lower value",0.935 (inactive)
same,normalized growth,"locus YER111C, strain swi4, stronger effect = lower value",0.991 (inactive)
same,normalized growth,"locus YER155C, strain BEM2 (second series), stronger effect = lower value",0.912 (inactive)
same,normalized growth,"locus YER155C, strain BEM2, stronger effect = lower value",0.957 (inactive)
same,normalized growth,"locus YER167W, strain BCK2, stronger effect = lower value",0.718 (active)
same,normalized growth,"locus YFR010W, strain ubp6, stronger effect = lower value",0.601 (active)
same,normalized growth,"locus YGL078C, strain dbp3, stronger effect = lower value",0.999 (inactive)
same,normalized growth,"locus YGL086W, strain mad1, stronger effect = lower value",0.333 (active)
same,normalized growth,"locus YGL167C, strain pmr1, stronger effect = lower value",0.989 (inactive)
same,normalized growth,"locus YGL173C, strain kem1, stronger effect = lower value",0.962 (inactive)
same,normalized growth,"locus YGL227W, strain vid30, stronger effect = lower value",0.991 (inactive)
same,normalized growth,"locus YGL240W, strain doc1, stronger effect = lower value",0.989 (inactive)
same,normalized growth,"locus YGL248W, strain PDE1, stronger effect = lower value",0.227 (active)
same,normalized growth,"locus YGL253W, strain hxk2, stronger effect = lower value",0.973 (inactive)
same,normalized growth,"locus YGR135W, strain pre9, stronger effect = lower value",0.501 (active)
same,normalized growth,"locus YGR252W, strain gcn5, stronger effect = lower value",0.271 (active)
same,normalized growth,"locus YHR013C, strain ard1, stronger effect = lower value",0.842 (active)
same,normalized growth,"locus YHR027C, strain rpn1, stronger effect = lower value",0.987 (inactive)
same,normalized growth,"locus YHR030C, strain SLT2, stronger effect = lower value",0.0919 (active) and 1.01 (inactive)
same,normalized growth,"locus YHR079C, strain IRE1 (second series), stronger effect = lower value",0.93 (inactive)
same,normalized growth,"locus YHR079C, strain IRE1, stronger effect = lower value",1.02 (inactive)
same,normalized growth,"locus YHR094C, strain hxt1, stronger effect = lower value",1.01 (inactive)
same,normalized growth,"locus YHR129C, strain ARP1, stronger effect = lower value",0.742 (active)
same,normalized growth,"locus YHR142W, strain chs7, stronger effect = lower value",0.774 (active)
same,normalized growth,"locus YHR200W, strain rpn10, stronger effect = lower value",0.922 (inactive)
same,normalized growth,"locus YIL066C, strain RNR3, stronger effect = lower value",0.504 (active)
same,normalized growth,"locus YIL073C, strain SPO22, stronger effect = lower value",0.124 (active)
same,normalized growth,"locus YIL125W, strain kgd1, stronger effect = lower value",1.02 (inactive)
same,normalized growth,"locus YIR030C, strain dcg1, stronger effect = lower value",0.897 (active)
same,normalized growth,"locus YJL092W, strain hpr5, stronger effect = lower value",0.984 (inactive)
same,normalized growth,"locus YJL095W, strain BCK1 (second series), stronger effect = lower value",0.927 (inactive)
same,normalized growth,"locus YJL095W, strain BCK1, stronger effect = lower value",0.169 (active) and 1.01 (inactive)
same,normalized growth,"locus YJL115W, strain asf1, stronger effect = lower value",0.984 (inactive)
same,normalized growth,"locus YJL129C, strain trk1, stronger effect = lower value",0.953 (inactive)
same,normalized growth,"locus YJL134W, strain LCB3, stronger effect = lower value",0.996 (inactive)
same,normalized growth,"locus YJL154C, strain vps35, stronger effect = lower value",0.964 (inactive)
same,normalized growth,"locus YJL164C, strain tpk1, stronger effect = lower value",0.968 (inactive)
same,normalized growth,"locus YJL166W, strain qcr8, stronger effect = lower value",0.984 (inactive)
same,normalized growth,"locus YJL168C, strain set2, stronger effect = lower value",0.731 (active)
same,normalized growth,"locus YJL187C, strain SWE1 (second series), stronger effect = lower value",0.521 (active)
same,normalized growth,"locus YJL187C, strain SWE1, stronger effect = lower value",0.973 (inactive)
same,normalized growth,"locus YJR043C, strain POL32, stronger effect = lower value",0.722 (active)
